Columns and labels:
Conditions in all cases: Compound Concentration (nM):1000
TXK = tested on: TXK
[1] = tested on: TYK2(JH1domain-catalytic)
[2] = tested on: TYK2(JH2domain-pseudokinase)
TYRO3 = tested on: TYRO3
ULK1 = tested on: ULK1
ULK2 = tested on: ULK2
ULK3 = tested on: ULK3
VEGFR2 = tested on: T1, VEGFR2
T1 construct: gene KDR

VPS34 = tested on: T2, VPS34
T2 construct: gene PIK3C3

VRK2 = tested on: VRK2
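Note: KINOMEscan scanMAX binding as percent activity remaining versus control; lower means stronger binding.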

Compound | Percent Control (TXK) [%] | Percent Control [1] [%] | Percent Control [2] [%] | Percent Control (TYRO3) [%] | Percent Control (ULK1) [%] | Percent Control (ULK2) [%] | Percent Control (ULK3) [%] | Percent Control (VEGFR2) [%] | Percent Control (VPS34) [%] | Percent Control (VRK2) [%]
COc1ccc2[nH]c3c4[nH]c5ccc(OC)cc5c4c4c(c3c2c1)C(=O)NC4=O [GW296115X] | 100 | 87 | 84 | 71 | 100 | 87 | 43 | 59 | 80 | 98
COc1cc2ncnc(Nc3ccc4c(cnn4Cc4ccccc4)c3)c2cc1OC.Cl [GW282449A] | 100 | 100 | 100 | 51 | 74 | 100 | 100 | 79 | 100 | 100
COc1cc(N2CCN(C(C)C)CC2)ccc1Nc1nc(Nc2ccc(F)cc2C(=O)NC[C@@H](O)CO)c2cc[nH]c2n1 [GSK1392956A] | 92 | 100 | 100 | 74 | 65 | 77 | 100 | 100 | 82 | 68
Cc1cc(O)cc(C)c1/C=C/c1cncc(C(N)=O)c1 [GW435821X] | 100 | 100 | 90 | 100 | 100 | 97 | 98 | 87 | 100 | 100
CN1CCN(C(=O)c2ccc(NC(=O)Nc3ccc(N(C)c4ccnc(Nc5ccc(CS(C)(=O)=O)cc5)n4)cc3)cc2)CC1.Cl [GW830263A] | 15 | 4.2 | 6.5 | 92 | 79 | 78 | 7.6 | 1.1 | 74 | 93
CCc1ccc(Oc2nccc(-c3c(-c4ccc(F)cc4)ncn3C3CCNCC3)n2)cc1 [SB-242719] | 91 | 100 | 100 | 62 | 92 | 77 | 92 | 100 | 64 | 69
COc1ccc2c(-c3ccnc(Nc4cccc(OC(F)(F)F)c4)n3)cnn2n1 [GW810372X] | 67 | 98 | 75 | 100 | 100 | 100 | 100 | 73 | 29 | 95
CC1=C(C(=O)Nc2ccc3[nH]ncc3c2)C(c2ccc3ccccc3c2)CC(=O)N1 (stereo not drawn) [GSK270822A] | 91 | 10 | 58 | 83 | 82 | 79 | 93 | 90 | 79 | 36
COc1ccc(COc2ccc(Cc3cnc(N)nc3N)cc2OC)cc1 [GW632580X] | 90 | 100 | 100 | 71 | 90 | 90 | 96 | 85 | 67 | 81
CC(C)COC(=O)c1ccc2c(c1)/C(=C/Nc1ccc(S(N)(=O)=O)cc1)C(=O)N2 [GW416981X] | 100 | 42 | 100 | 100 | 0.1 | 0.3 | 13 | 63 | 100 | 100
CCn1c(-c2nonc2N)nc2c(C#CC(C)(C)O)nc(OCCNC)cc21.Cl [GSK949675] | 100 | 95 | 95 | 100 | 88 | 100 | 94 | 83 | 100 | 67
C[C@@H](Oc1cc(-n2cnc3ccc(OC4CCN(C)CC4)cc32)sc1C(N)=O)c1ccccc1Cl [GSK579289A] | 60 | 100 | 93 | 92 | 71 | 44 | 100 | 64 | 29 | 95

From publication PMC7826789 (International Journal of Molecular Sciences, 2021)
